Percent Effect data for twelve compounds are collected here from ChEMBL document CHEMBL3988442, “University of Dundee, Small-Polar-MMV Screening Library” (2021).

For part of these data: Measured potencies and affinities stand elsewhere.

What all share (parameters): scale not given: direction of the effect not stated beside the values
Test [1] deals with Protein translocase subunit SecA (Escherichia coli (strain K12)) (UniProt P10408). Briefly: Assay to Identify E. coli SecA ATPase Inhibitors. The format is functional. Particulars: 30 µM.
Protein translocase subunit SecA (Escherichia coli (strain K12)), sequence (P10408 whole entry): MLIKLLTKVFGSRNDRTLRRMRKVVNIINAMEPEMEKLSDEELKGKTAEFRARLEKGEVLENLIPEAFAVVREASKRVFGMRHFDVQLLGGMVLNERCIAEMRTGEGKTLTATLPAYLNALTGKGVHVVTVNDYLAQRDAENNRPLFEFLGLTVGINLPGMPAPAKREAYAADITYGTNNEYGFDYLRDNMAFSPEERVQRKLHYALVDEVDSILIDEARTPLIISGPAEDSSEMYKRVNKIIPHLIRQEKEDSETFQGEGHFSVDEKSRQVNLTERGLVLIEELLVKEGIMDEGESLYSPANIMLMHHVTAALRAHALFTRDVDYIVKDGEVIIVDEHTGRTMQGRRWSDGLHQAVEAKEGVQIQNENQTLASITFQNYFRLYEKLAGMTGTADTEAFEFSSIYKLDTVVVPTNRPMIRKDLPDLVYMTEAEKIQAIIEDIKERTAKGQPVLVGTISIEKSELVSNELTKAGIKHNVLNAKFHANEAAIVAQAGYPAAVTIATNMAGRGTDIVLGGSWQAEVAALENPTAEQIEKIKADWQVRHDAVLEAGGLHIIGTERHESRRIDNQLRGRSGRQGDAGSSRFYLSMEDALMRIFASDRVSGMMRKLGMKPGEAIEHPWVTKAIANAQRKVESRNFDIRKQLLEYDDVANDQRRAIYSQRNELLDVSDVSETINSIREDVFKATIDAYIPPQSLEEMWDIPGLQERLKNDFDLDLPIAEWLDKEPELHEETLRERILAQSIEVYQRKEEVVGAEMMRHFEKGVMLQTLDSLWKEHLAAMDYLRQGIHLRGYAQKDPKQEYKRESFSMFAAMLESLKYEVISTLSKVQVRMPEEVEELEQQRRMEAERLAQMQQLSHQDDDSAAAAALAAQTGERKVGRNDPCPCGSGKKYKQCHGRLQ
For test [2], the target named is T1, Ubiquitin-activating enzyme e1, putative (Leishmania donovani (strain BPK282A1)) (UniProt E9BSI1).
T1 sequence (whole entry): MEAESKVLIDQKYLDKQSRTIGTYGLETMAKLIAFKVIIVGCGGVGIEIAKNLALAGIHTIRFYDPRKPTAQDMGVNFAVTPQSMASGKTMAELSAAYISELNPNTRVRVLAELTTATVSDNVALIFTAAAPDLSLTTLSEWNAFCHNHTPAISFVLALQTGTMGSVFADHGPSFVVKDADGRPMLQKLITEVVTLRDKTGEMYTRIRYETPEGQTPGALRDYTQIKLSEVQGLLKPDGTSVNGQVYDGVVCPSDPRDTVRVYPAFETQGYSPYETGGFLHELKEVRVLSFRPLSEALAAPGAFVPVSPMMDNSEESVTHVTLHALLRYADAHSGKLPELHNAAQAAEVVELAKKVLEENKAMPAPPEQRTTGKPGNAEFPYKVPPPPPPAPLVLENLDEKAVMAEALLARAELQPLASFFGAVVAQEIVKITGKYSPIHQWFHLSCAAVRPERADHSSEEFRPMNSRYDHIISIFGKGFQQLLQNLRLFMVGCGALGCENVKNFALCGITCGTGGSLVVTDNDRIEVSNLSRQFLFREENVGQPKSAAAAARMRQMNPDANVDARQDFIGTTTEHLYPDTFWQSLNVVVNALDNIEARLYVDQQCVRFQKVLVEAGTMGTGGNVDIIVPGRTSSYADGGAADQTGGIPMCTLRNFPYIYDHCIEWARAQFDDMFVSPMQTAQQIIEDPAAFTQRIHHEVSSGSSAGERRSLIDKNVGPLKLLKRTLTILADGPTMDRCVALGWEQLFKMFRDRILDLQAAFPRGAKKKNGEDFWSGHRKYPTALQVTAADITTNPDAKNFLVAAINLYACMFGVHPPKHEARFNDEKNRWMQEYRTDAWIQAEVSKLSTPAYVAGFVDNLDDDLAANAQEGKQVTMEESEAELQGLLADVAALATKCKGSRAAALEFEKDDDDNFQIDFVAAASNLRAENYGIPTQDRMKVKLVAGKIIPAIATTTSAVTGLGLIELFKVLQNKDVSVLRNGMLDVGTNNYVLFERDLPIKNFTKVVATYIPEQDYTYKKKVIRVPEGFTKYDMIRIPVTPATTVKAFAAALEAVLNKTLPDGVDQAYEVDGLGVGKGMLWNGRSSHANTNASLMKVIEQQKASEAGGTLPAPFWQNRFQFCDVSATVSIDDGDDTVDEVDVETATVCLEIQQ
Briefly: Leishmania donovani Ubiquitin Activating Enzyme (LdE1). Particulars: 30 µM. The format is functional.

For test [3], the target named is Sialic acid-binding Ig-like lectin 9 (Homo sapiens) (UniProt Q9Y336). Briefly: Hs-Siglec9 ALPHAscreen SOP 20170721. Particulars: 10 µM.
Sialic acid-binding Ig-like lectin 9 (Homo sapiens), sequence (Q9Y336 whole entry): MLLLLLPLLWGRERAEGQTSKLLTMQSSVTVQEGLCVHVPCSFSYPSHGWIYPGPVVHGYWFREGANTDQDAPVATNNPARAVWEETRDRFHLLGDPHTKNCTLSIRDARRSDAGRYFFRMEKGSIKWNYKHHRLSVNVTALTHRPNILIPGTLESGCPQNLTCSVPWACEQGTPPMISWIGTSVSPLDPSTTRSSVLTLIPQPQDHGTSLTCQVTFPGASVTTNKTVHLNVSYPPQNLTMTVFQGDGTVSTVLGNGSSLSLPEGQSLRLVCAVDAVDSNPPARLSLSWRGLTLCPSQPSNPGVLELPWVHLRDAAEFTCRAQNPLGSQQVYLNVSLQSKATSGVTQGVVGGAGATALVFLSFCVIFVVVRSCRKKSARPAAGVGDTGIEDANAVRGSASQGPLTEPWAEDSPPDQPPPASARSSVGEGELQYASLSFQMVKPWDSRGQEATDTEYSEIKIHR
For test [4], the system named is Trypanosoma cruzi. The test can be described thus: Trypanosoma cruzi phosphomannomutase and mannose-1-phosphate guanylyltransferase assay. Particulars: 10 µM. The test is classed as functional.
In test [5] the target is T2, Arginase-2, mitochondrial (Homo sapiens) (UniProt P78540).
T2 sequence (whole entry): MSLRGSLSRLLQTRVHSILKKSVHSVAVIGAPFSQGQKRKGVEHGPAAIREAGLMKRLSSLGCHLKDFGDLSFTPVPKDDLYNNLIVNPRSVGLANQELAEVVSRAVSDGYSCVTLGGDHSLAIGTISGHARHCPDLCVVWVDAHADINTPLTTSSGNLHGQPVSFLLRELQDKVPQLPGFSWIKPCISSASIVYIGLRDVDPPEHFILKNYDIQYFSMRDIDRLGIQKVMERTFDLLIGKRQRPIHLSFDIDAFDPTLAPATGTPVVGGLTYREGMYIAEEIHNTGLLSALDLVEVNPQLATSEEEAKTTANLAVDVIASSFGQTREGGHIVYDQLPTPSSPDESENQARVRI
Briefly: in vitro enzyme assay to detect the production of urea directly proportional to the activity of Arginase II. Also: in the data most compounds retested in dose-response had high values. The format is functional. Particulars: 33.3 µM.

Test [6] concerns the target T3, Proteasome subunit beta (Trypanosoma cruzi) (UniProt O96673).
T3 sequence (whole entry): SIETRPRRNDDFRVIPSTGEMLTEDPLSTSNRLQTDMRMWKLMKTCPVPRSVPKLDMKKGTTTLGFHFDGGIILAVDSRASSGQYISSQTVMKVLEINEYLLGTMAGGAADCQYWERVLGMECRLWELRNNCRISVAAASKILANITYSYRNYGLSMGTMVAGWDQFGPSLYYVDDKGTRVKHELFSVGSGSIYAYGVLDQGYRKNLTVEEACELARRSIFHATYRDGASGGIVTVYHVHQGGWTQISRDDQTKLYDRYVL
Briefly: Trypanosoma cruzi proteasome chymotrypsin-like activity (TcProtChymo) assay. Also: in the data most compounds retested in dose-response had high values. Particulars: 9.37 µM. The format is functional.

The species entered for test [7] is Homo sapiens. Briefly: To identify inhibition of the IFN signalling (Jak-Stat) pathway via expression of an eGFP reporter gene under the control of an IFN-stimulated response element (ISRE) containing MxA promoter. The test is classed as functional. Particulars: 30 µM.
The target in test [8] is T4, Tyrosyl-tRNA synthetase, putative (Trypanosoma cruzi (strain CL Brener)) (UniProt Q4DSP6).
T4 sequence (whole entry): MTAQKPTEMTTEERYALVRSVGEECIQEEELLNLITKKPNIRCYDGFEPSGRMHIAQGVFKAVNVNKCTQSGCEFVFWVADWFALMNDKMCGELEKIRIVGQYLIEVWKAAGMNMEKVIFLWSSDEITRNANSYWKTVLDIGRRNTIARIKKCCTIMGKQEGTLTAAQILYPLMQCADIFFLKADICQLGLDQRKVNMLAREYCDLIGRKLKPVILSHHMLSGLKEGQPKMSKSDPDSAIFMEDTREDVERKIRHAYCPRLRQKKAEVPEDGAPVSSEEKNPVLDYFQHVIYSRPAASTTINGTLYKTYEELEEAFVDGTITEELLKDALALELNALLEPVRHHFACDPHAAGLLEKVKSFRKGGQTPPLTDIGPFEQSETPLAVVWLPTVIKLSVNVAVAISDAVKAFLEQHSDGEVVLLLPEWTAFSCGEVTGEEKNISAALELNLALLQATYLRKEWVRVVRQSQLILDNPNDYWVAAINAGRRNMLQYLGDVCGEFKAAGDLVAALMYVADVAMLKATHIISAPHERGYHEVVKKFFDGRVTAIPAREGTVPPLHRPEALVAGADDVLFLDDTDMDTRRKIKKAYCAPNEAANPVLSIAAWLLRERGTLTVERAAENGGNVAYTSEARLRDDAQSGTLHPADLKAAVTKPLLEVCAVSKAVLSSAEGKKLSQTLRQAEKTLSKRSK
Briefly: Trypanosoma cruzi tyrosyl tRNA synthetase (TcYRS) _High Tyrosine SOP. Also: in the data most compounds retested in dose-response had high values. The format is functional. Particulars: 30 µM.

Test [9] deals with T4, Tyrosyl-tRNA synthetase, putative (Trypanosoma cruzi (strain CL Brener)). Briefly: Trypanosoma cruzi tyrosyl tRNA synthetase (TcYRS) SOP. The format is functional. Particulars: 30 µM.
Test [10] concerns the target Chromo domain-containing protein 1 (Saccharomyces cerevisiae (strain ATCC 204508 / S288c) (Baker's yeast)) (UniProt P32657). The test can be described thus: ScCHD-1 Enzyme Inhibition Assay. Also: in the data most compounds retested in dose-response had high values. The format is functional. Particulars: 30 µM.

Chromo domain-containing protein 1 (Saccharomyces cerevisiae (strain ATCC 204508 / S288c) (Baker's yeast)), sequence (P32657 whole entry, the tested form may be a part): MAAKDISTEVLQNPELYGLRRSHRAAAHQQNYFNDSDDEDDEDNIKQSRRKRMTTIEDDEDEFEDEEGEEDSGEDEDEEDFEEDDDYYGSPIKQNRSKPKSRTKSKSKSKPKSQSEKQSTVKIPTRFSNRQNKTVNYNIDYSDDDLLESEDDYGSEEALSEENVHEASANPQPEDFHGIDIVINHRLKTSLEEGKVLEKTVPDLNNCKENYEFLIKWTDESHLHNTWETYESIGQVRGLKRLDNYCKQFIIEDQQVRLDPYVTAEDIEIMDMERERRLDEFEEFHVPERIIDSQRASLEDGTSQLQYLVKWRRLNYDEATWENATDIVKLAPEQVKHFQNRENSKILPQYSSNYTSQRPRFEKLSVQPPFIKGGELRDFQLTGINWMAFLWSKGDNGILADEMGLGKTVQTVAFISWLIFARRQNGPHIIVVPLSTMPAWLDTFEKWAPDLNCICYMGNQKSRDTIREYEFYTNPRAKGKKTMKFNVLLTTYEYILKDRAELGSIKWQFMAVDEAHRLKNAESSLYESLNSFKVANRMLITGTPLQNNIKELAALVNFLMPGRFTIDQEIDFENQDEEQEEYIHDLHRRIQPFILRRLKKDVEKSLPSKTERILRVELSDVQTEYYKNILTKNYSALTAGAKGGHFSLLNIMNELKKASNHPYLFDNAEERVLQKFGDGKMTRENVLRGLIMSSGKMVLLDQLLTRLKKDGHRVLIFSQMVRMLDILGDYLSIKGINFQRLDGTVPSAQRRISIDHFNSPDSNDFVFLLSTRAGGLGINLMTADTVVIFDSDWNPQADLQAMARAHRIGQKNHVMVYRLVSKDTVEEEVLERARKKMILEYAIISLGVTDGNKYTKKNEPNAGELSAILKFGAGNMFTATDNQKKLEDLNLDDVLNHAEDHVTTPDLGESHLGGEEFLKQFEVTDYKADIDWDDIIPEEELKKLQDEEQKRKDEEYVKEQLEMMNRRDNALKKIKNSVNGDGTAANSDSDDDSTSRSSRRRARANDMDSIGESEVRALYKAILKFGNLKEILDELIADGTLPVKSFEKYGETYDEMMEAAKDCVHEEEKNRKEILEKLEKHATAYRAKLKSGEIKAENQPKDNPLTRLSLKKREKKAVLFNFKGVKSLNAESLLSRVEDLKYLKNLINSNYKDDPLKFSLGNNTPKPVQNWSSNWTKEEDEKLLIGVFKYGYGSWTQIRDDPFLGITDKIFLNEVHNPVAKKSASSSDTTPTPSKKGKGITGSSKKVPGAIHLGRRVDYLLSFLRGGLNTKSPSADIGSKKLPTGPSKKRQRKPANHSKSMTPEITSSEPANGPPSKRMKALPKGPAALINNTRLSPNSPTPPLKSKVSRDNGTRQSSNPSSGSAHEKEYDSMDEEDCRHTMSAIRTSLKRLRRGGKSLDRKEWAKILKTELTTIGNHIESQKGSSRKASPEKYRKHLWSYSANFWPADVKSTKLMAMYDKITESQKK

Take `CC(C)c1noc(CCCC(=O)NC2CCS(=O)(=O)C2)n1` (stereo not given): the Percent Effect in [1] is -0.362%; in test [2] it was 13.3%; in test [3] it was -4.53%; in test [4] it was 2.01%; in test [5], -7.98%; in test [6], 12.6%. Further, the Percent Effect in test [7] is 8.49%; in test [8], 5.79%; in test [9], 15.4%; in [10], -11%.
For `Cc1nccn1C1CCCN(C(=O)COCC(F)(F)F)C1` (stereo not given), the Percent Effect in test [1] is -0.686%; in [2] it was 2.56%; in test [3], 10.1%; in test [4], 0.845%; in [5], -2.05%; in test [6] it was 0.597%. The Percent Effect in [7] is -3.59%; in test [8], -3.35%; in test [9], -1.21%; in test [10], -1.66%.
Consider `COCC1CN(Cc2ccsc2)Cc2nn(C)cc21` (stereo not given), for which the Percent Effect was -4.97% in [1]; 6.49% in [2]; -3.38% in test [3]; -7.11% in test [4]; 2.83% in test [5]; 20.9% in test [6]. Moreover, the Percent Effect in test [7] turned out to be 13.5%; in test [8], 3.68%; in [9], 0%; in test [10] it was 2.62%.
Turning to `CC(C)N1CCCC2(CCN(C(=O)CCCn3ccnc3)C2)C1=O` (stereo not given), the Percent Effect was -6.84% in test [1]; 2.7% in test [2]; 0.678% in test [3]; -2.62% in test [4]; -1.75% in [5]; 13.4% in test [6]. The Percent Effect in test [7] is -5.32%; in test [8], 4.79%; in [9], 12.2%; in test [10], -0.546%.
On to `CC(C)NC(=O)N1CCN(Cc2ccccn2)CC2(CC(=O)N(C)C2)C1` (stereo not given), for which the Percent Effect in test [1] was -6.73%; in [2], 11.7%; in test [3], 1.64%; in test [4], -0.563%; in test [5], -2.28%; in [6], 2.49%. In addition, the Percent Effect in test [7] is 13.5%; in [8], 0%; in [9], 0%; in [10] it was -7.79%.
For the compound `CC(C)c1cc(CNC(=O)N2CCC(Cc3cnn(C)c3)C2)on1` (stereo not given), the Percent Effect is -5.49% in test [1]; 10.3% in test [2]; -6.83% in [3]; 5.92% in [4]; -1.23% in test [5]; 4.69% in [6]. Further, the Percent Effect was 4.85% in test [7], 1.44% in [8], 8.43% in test [9] and -5.54% in test [10].
Turning to `COc1cccc2c1OCC(C(=O)NC1CCN(S(C)(=O)=O)CC1)C2` (stereo not given), the Percent Effect was -2.9% in test [1]; 16.2% in test [2]; 3.48% in test [3]; 3.59% in test [4]; 12.2% in [5]; 18.7% in test [6]. The Percent Effect in test [7] turned out to be 16.9%; in test [8], 5.85%; in [9], 17.1%; in test [10] it was 93.6%.
As for `c1ccc(CNC2CCc3ncnn3C2)nc1` (stereo not given), the Percent Effect in test [1] is 0.311%; in [2], 12.8%; in [3], -14.6%; in [4] it was -4.98%; in test [5], 1.23%; in test [6] it was 21.1%. The Percent Effect in test [7] is 30.1%; in test [8] it was 9.09%; in [9], 20.5%; in test [10] it was -2.61%.
For the compound `Cc1nc(C(=O)N2CCc3c(nc(-c4ccncc4)[nH]c3=O)C2)cs1`, the Percent Effect was -4.53% in [1]; 0% in [2]; 1.7% in test [3]; -2.62% in [4]; 3.85% in [5]; 11.6% in test [6]. For the same compound, the Percent Effect is 5.04% in [7], 5.85% in test [8], 9.76% in test [9] and -3.73% in [10].
For `CC(C)n1ccnc1C1CCN(C(=O)C2COc3ccccc3O2)CC1` (stereo not given), the Percent Effect is -9.12% in test [1]; 5.41% in test [2]; 10.4% in [3]; 7.08% in [4]; 12.9% in test [5]; 13.2% in [6]. Further, the Percent Effect was -5.55% in test [7], 7.98% in test [8], 14.6% in test [9] and -3.02% in test [10].
`O=C(c1cc(Cl)c2c(c1)OCO2)N1CCCC(n2ccnc2)C1` (stereo not given): the Percent Effect in [1] is -2.43%; in test [2], 5.33%; in test [3] it was 3.84%; in [4], 2.01%; in test [5], 0%; in test [6], 7.72%. The Percent Effect in [7] was 9.8%; in test [8], -6.84%; in test [9], 5.13%; in test [10], -5.15%.
On to `Cc1ccc(C(=O)N2CCC3(CC2)COC(COc2ccccn2)C3)o1` (stereo not given), for which the Percent Effect in test [1] was -7%; in test [2] it was 19.5%; in [3], 6.32%; in [4] it was 2.24%; in test [5] it was -2.83%; in test [6] it was 7.33%. Moreover, the Percent Effect was -10.8% in test [7], 5.79% in test [8], 12.8% in test [9] and 18.6% in [10].
